Compound activity: PubChem, several laboratories
TLR9-MyD88 inh: blocks human TLR9 binding to MyD88. CHO BLA complementation TLR9-MyD88, CCF4 FRET ratio. AID 504734. Q9NR96+Q99836. inhibition, % at 4.98 µM. actives 0.21% (n = 340,000);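 active means inhibition above the mean over all tested compounds plus 3 SD, cut at about 21% in these data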;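 further: 0% = DMSO only wells and 100% = clavulanate BLA inhibitor control wells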
HTR2A ag: activates the mouse 5-HT2A serotonin receptor. CHO-K1 mHTR2A beta-arrestin complementation, luminescence; percent of 30 µM serotonin response. activation, % at 7.6 µM. actives 0.66% (n = 360,000). AID 624169;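 active means activation above a run cutoff, the mean activation of all tested compounds plus 3 SD, cut at about 14% in these data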;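 further: 0% = plate median of compound wells and 100% = 30 µM serotonin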
TLR4-MyD88 BLA: inhibitors of human TLR4-MyD88 binding | O00206+Q99836 | HeLa CL3-4 TLR4/MyD88 BLA complementation, FRET ratio | inhibition, % at 8.4 µM | actives 0.18% (n = 200,000); in the data active means inhibition above about 25%;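 further: 0% = vehicle and 100% = reference inhibitor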
ABHD5 PLIN5 PPI: inhibitors of human ABHD5-perilipin-5 interaction; Q00G26+Q8WTS1; Split G. princeps luciferase complementation, luminescence, 4 h; inhibition, % at 4 µM; actives 0.78% (n = 360,000);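 active means inhibition above the mean inhibition across every tested compound plus 3 SD, cut at about 22% in these data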;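 further: 0% = DMSO only wells and the 100% control is not disclosed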
NOD2 RIPK2 PPI: inhibitors of human NOD2-RIPK2 interaction; CHO BLA complementation NOD2-RIPK2, CCF4 ratio; inhibition, % at 4.98 µM; actives 0.38% (n = 360,000); AID 624267; in the data active means inhibition above about 21%;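 further: 0% = vehicle only and 100% = reference blocker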
CRFR2-BP antag: blocks CRF-induced signaling of the CRF-BP/CRF-R2 complex; HEK293 CRF-R2/CRF-BP, CRF-induced calcium fluorescence; inhibition, % at 11.8 µM; actives 0.59% (n = 350,000);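 active means inhibition of the ligand-induced calcium signal above about 50% at the single tested concentration, limit read from the data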
* = called active by the depositor; x = no result shown; ! = not confirmed by another sample. This is a sample that favours compounds with a hit; in the whole collection about 2.4% have one here.

SMILES | TLR9-MyD88 inh | HTR2A ag | TLR4-MyD88 BLA | ABHD5 PLIN5 PPI | NOD2 RIPK2 PPI | CRFR2-BP antag
O=C(Nc1cc(C(=O)Nc2ccccc2C(=O)O)cc(C(=O)Nc2ccccc2C(=O)O)c1)c1ccccc1 | -2 | 2 | x | 6 | -14 | 104*
CC(C)C(=O)N(c1ccc2oc(=O)sc2c1)S(=O)(=O)c1cccs1 | -5 | 2 | 10 | 30* | 1 | -5
Cc1cc(Cl)ccc1-c1cc2nc(NCCCN(C)C)n(C)c(=O)c2s1 | x | -9 | x | 1 | 1 | x
COc1ccc2cc(CN(CCc3ccccc3)Cc3nnnn3Cc3ccco3)c(=O)[nH]c2c1 | -6 | -2 | 3 | 22* | 1 | -9
O=c1[nH]c(SCc2n[nH]c(=S)n2-c2ccccc2)nc2sc3c(c12)CCC3 | -1 | 4 | 4 | 1 | 10 | 93*
CCOc1ncccc1C(=O)OCC(=O)Nc1ccc(C)c(S(=O)(=O)N2CCOCC2)c1 | -7 | -2 | -4 | -1 | 0 | 4
O=C(NCc1ccccn1)C1CC(c2ccccc2Cl)=NO1 (stereo not drawn) | 8 | 15* | 8 | 6 | -9 | -3
Cc1ccccc1S(=O)(=O)N1C[C@@H]2C(C(=O)C[C@@H]3C(=O)N(C)C(=O)[C@@H]32)[C@@H]1c1ccc(Cl)cc1 (stereo partly drawn) | x | -6 | x | -6 | -1 | x
CN(C)C(=O)c1ccc(SC(=S)NCc2ccccc2)cc1 | x | 0 | x | -19 | -5 | x
CCOc1ccc(NC(=O)CCCN2C(=O)C(c3ccccc3)Oc3cccnc32)cc1 (stereo not drawn) | 2 | -4 | x | -7 | 1 | 57*
c1ccc(Sc2ccccn2)cc1 | x | -5 | x | 0 | -6 | 4
O=C(O)c1cc(-c2ccco2)nc2ccc(Br)cc12 | -4 | 0 | 8 | 29*! | -11 | -11
Cc1cc(C)n2nc(CC(=O)NNC(=O)c3ccccc3Cl)nc2n1 | 0 | -3 | x | -5 | -8 | 103*
CCC(=C(c1ccccc1)c1ccc(OCCN(C)C)cc1)c1ccccc1 | x | -5 | x | -4 | -4 | x
CC1(C(=O)NS(C)(=O)=O)CCN1C(=O)C/C=C/c1ccccc1 (stereo not drawn) | x | -1 | x | 0 | -13 | x
CCc1c(C)nc(SCC(=O)N2CCN(c3ccccc3OC)CC2)[nH]c1=O | -8 | -4 | 6 | -3 | -2 | 58*
Cc1ccc(-n2nnnc2SCc2nnc(-c3ccccc3Br)o2)cc1 | -4 | 0 | -4 | 7 | -1 | 136*
COc1cccc(C(O)c2nc(-c3cccc(C(F)(F)F)c3)cs2)c1 (stereo not drawn) | x | 0 | x | -9 | -3 | x
CCN(Cc1ccccc1)C(=O)CCCOc1ccccc1 | 5 | -1 | 4 | 0 | -2 | 16
O=C(Nc1cccc(C(F)(F)F)c1)c1cc[n+]([O-])cc1 | -1 | 0 | x | 4 | -7 | 10
CC(C)Cc1csc(NC(=O)c2ccc(F)cc2)c1C(=O)O | 3 | 0 | 7 | -8 | -5 | 69*
CN(C)c1ncnc2c1ncn2[C@H]1CN(CCN2CCOCC2)C[C@@H](CO)O1 | x | 7 | x | -1 | 4 | x
Cc1ccc(-c2nnc(SCC(=O)N3CCN(c4ccccc4)CC3)o2)cc1 | 0 | 0 | 4 | 2 | 4 | 88*
O=C(/C(=C/O)N=Nc1ccccc1)c1ccc(Cl)cc1 | 4 | -1 | -11 | -2 | -5 | 14
O=C(O)c1ccccc1C(=O)c1ccc(-c2ccccc2)cc1 | -5 | -4 | x | 0 | -10 | 14
SMILES | TLR9-MyD88 inh | HTR2A ag | TLR4-MyD88 BLA | ABHD5 PLIN5 PPI | NOD2 RIPK2 PPI | CRFR2-BP antag
O=c1cc(-c2ccccc2)nc2c(-c3ccccc3)c(C(F)(F)F)[nH]n12 | x | 7 | x | 5 | -7 | 54*
CCOC(=O)N1CCN(C(=O)CSc2nnc(-c3ccc(C(C)(C)C)cc3)o2)CC1 | 1 | 0 | -2 | -2 | -12 | 89*
COC(=O)C1(C(=O)OC)C[C@H](c2ccc(OC)cc2)N(Cc2ccccc2OC)[C@@H]1c1ccc(OC)cc1 | x | -5 | x | 1 | -3 | x
O=C1CCc2cc(S(=O)(=O)NCc3ccccc3)cc3c2N1CC3 | 10 | -2 | x | 2 | 15 | 6
CCOC(=O)C1=C[C@@H](C2CCCC2)N(S(=O)(=O)c2ccc([N+](=O)[O-])cc2)[C@H]1c1ccccc1 | x | -2 | x | -11 | 0 | x
Cn1c(=O)cc(OCCCC(=O)NCc2ccccn2)c2ccccc21 | 2 | -1 | -2 | -1 | -6 | 7
COc1cc(NC(=O)c2ccc(F)cc2)c(OC)cc1Cl | 2 | 4 | -9 | -2 | -1 | 13
CCNC1=C(Cl)C(=O)c2ccccc2C1=O | -3 | -4 | 14 | -2 | 6 | 9
N#Cc1ccc(-c2nc3c4ccccc4ccn3c2Cc2cccc(Cl)c2)cc1 | x | -7 | x | 0 | -6 | x
C/C=C/c1cccc(-c2nc(C(=O)NC3CCC3)cc3c2[C@H](CCO)N(S(=O)C(C)(C)C)C3)c1 (stereo partly drawn) | x | 0 | x | -3 | -4 | x
Cc1ccccc1CNC(=O)Nc1cccs1 | -5 | -1 | -10 | -16 | -14 | 53*
COCCNc1nc(-c2ccccc2CO)c2sc(-c3ccccc3)cc2n1 | x | -6 | x | 0 | -4 | x
O=C(O)C1=CCCNC1 | -6 | -2 | x | 1 | -2 | 57*
COc1ccccc1S(=O)(=O)Cc1ccc(C(=O)NCc2ccccc2)o1 | -1 | 2 | x | 2 | -14 | 55*
CC1(C)CC2CC(C)(CN2/C=C2/CCCCC2=O)C1 (stereo not drawn) | -4 | 0 | x | 0 | 4 | 115*
COC(=O)c1ccc(COc2ccccc2/C=C(\C#N)C(=O)Nc2ccc(C)cc2)cc1 | -3 | 0 | -4 | 1 | 4 | -18
Cc1ccc(S(=O)(=O)Nc2ccccc2/C=N/c2nc3ccccc3n2C)cc1 | -8 | 2 | 2 | -13 | 7 | 71*
CC1(c2nc3ccccc3[nH]2)CCCC2=Nc3ccccc3CN21 (stereo not drawn) | x | -1 | x | -2 | -2 | x
Cc1nnc(NC(=O)CSc2nnc(Cc3ccccc3)n2-c2ccccc2)s1 | 4 | -1 | -12 | 0 | 0 | 81*
COC(=O)/C(=C(/F)Sc1cc(C)c(O)c(C)c1)C(F)(F)F | 4 | 16* | 4 | -21 | -1 | 16
